High-throughput results as filed in PubChem.
FBPA Giardia inh – Giardia lamblia aldolase inhibition; A8B2U2; purified Giardia FBPA; Potency, µM (top dose mostly 59.6 µM), for the others: at the highest dose activity, negative = inhibition, most hits filed as inhibitors; 290,000 compounds, 0.71% hits; AID 2451; active means well fitted inhibition curve with a large enough effect; inconclusive means small, poorly fitted or top-dose-only effect, or effect the other way; further: nearly all actives have a fitted effect of over 55% in size
Target sequence (A8B2U2 whole entry, looked up): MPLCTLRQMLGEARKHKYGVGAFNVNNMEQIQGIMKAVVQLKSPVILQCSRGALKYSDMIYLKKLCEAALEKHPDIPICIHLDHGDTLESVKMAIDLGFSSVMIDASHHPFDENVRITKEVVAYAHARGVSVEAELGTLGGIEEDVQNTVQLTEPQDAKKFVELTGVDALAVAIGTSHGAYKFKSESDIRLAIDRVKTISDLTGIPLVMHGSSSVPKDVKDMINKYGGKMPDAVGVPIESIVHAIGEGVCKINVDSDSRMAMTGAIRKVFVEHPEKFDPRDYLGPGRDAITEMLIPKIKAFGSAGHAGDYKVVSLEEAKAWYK
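40 nM FBPA preincubated 10 min at RT with compound (up to 57.5 uM final), then substrate plus GAPDH/TPI/NAD/arsenate coupling and diaphorase/resazurin added. Fluorescence read after 20 min at RT, 525/598 nm.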
FMDV antiviral – antivirals against foot and mouth disease virus. FMDV antiviral cell-based qHTS. Potency, µM (doses to about 57.9 µM), inactives show top-dose activity change, negative = inhibition, usual class: inhibitors. 410,000 compounds, 1.2% hits; calls by dose curve; tested in HEK293T cells; further: read-out not given here; nearly all actives have a fitted effect of over 45% in size
VACV Venus inh – vaccinia inhibition (Venus reporter). 330,000 compounds, 0.46% hits. AID 720580. Vaccinia virus Venus reporter expression, fluorescence. Potency, µM (highest dose often 36.5 µM), inactives show top-dose activity change, negative = inhibition, hits mostly inhibitors; calls by dose curve; tested in A549 cells; further: nearly all actives have a fitted effect of over 30% in size
VACV mCherry inh – vaccinia inhibition (mCherry reporter) | Vaccinia virus mCherry reporter infection, fluorescence | AID 720579 | 310,000 compounds, 0.63% hits | Potency, µM (series often up to 36.5 µM), for the others: at the highest dose activity change, negative = inhibition, hits mostly inhibitors; calls by dose curve; tested in A549 cells; further: nearly all actives have a fitted effect of over 35% in size
Starred values were filed as active, the others as inactive; i = inactive; ? = inconclusive; nt = no result shown; ! = not active in a repeat; [ ] = another dose, or the depositor's remark. An excerpt weighted towards active compounds, which were near 2.2% of everything screened. On the % scale 0 is the no-effect control and ±100 the full control effect; potency means the concentration at half of the fitted maximal effect.

SMILES | FBPA Giardia inh | FMDV antiviral | VACV Venus inh | VACV mCherry inh
O=C(NCC1Cc2cc(-c3cncnc3)cc(Cl)c2O1)c1cccc(Cn2cccn2)c1 (stereo not drawn) | nt | 6% | -3% | -3%
C=C(C)C(=O)OCCOCC | 15% | nt | nt | nt
C=CC(C1=CC(=O)C=CC1=O)c1ccccc1 (stereo not drawn) | ? | 20% | -26% | -4%
Cc1cccc(C)c1NC(=O)CN1CCN(C(=O)CNC(=O)c2ccc(-c3ccccc3)cc2)CC1 | nt | -24% | ? | -30%
Cc1nn(Cc2ccccc2)c2sc(C(=O)N3CCN(Cc4ccc5c(c4)OCO5)CC3)cc12 | 8% | 32µM* | ? | nt
C[C@H](O)[C@@H]1C(=O)N2CCc3c([nH]c4ccccc34)[C@@H]2C[C@@H]1N(C)C(=O)Nc1cc(Cl)cc(Cl)c1 | nt | ? | ? | 13µM*
Cc1ccc2c(c1)N(C(=O)CCC(=O)N1CCN(c3cccc(C)c3C)CC1)CCO2 | 3% | 14µM* | ? | ?
O=C(CSc1ccc(Cl)cc1)Nc1ccc(N2CCN(C(=O)c3ccco3)CC2)cc1 | -1% | 20µM* | -23% | nt
COc1ccc(CN2C(=O)[C@@H]3Cc4c([nH]c5ccccc45)C(C)(C)N3C2=O)cc1 | nt | 0% | nt | nt
COc1ccc(Cn2c(=O)[nH]c3cc(C(=O)N4CCN(c5ccccc5)CC4)ccc3c2=O)cc1 | -10% | -10% | -4% | -8%
CCOc1ccc(/C=N/NC(=O)c2[nH]ncc2Br)c(O)c1 | 12% | -39% | ? | 1.3µM*
COc1ccc(C)cc1NC(=O)CSc1ccc(-c2ccccn2)nn1 | nt | ? | ? | 16µM*
CC(=O)c1cccc(NC2c3ccccc3C(=O)N2Cc2ccco2)c1 (stereo not drawn) | 4% | ? | 0%[7.34 µM] | i[7.34 µM]
CNC(=O)c1cc(Oc2ccc(NC(=O)Nc3ccc(Cl)c(C(F)(F)F)c3)cc2)ccn1 | nt | 20µM* | 10µM* | ?
Cc1nn(C)cc1CNc1nc(C)c(-c2ccn(CC3COc4ccccc4O3)n2)s1 (stereo not drawn) | nt | ? | -10% | -9%
O=C(CCS(=O)(=O)c1ccccc1)Nc1nc(-c2ccccn2)cs1 | nt | -24% | ? | 10µM*
CSc1nnc(CNC(=O)c2cccc3ccccc23)n1-c1ccccc1C | nt | 1% | 1% | -6%
COC(=O)Cc1ccc(NC(=O)c2ccc(C(C)(C)C)cc2)cc1 | -10% | 10µM* | nt | nt
Cc1cc(C(=O)CCl)c(C)n1CCc1ccccc1 | ? | 28µM* | 9% | -14%
COc1cc(OC)cc(C2=Nn3c(nnc3-c3cccc(OC)c3)SC2)c1 | 8% | nt | nt | nt
C[C@]12c3[nH]c4ccccc4c3CCN1C(=O)C(CC(=O)NCCc1ccccn1)C[C@@H]2C(=O)N1CCCCC1 (stereo partly drawn) | nt | -14% | -10% | i
COc1ccc(CNC(=O)c2c(F)c(F)c(F)c(F)c2F)cc1 | 13% | -3% | ? | 11µM*
CCOc1cc(-c2c(C)c(CC)nc(N)c2C#N)ccc1O | 5% | 0% | ? | nt
Cc1c(C)n(CCN(C)C)c2ncnc(NCc3ccccc3)c12 | -2% | -4% | -13% | -21%
CCOC(=O)N1CC=C2C(C#N)=C(N)C(C#N)(C#N)[C@H](c3cccs3)C2C1 (stereo partly drawn) | -10% | ? | -18% | -25%
SMILES | FBPA Giardia inh | FMDV antiviral | VACV Venus inh | VACV mCherry inh
Cc1nc2ccc(NC(=O)N(C(C)C)C(C)C)cc2s1 | -11% | 68% | nt | nt
C/C(=N\Nc1ncnc2sc(C)c(C)c12)c1ccccn1 | ? | 17% | -21% | 5µM*
O=C(Nc1ccc(Cn2cccn2)cc1)c1ccc(COc2ccccc2Br)cc1 | -15% | 14µM* | ? | ?
COc1ccc(S(=O)(=O)NCc2nc(N3CCCC3)c3cccc(C)c3n2)cc1OC | nt | -5% | 8% | -9%
COC(=O)c1c(NC(=O)CCCOc2ccc(C)cc2)sc2c1C(C(=O)OC)CC2 (stereo not drawn) | nt | ? | -1%[7.34 µM] | -11%[7.34 µM]
Cn1nnc2c(N3CCN(Cc4ccccc4)CC3)ncnc21 | nt | nt | -19% | -26%
CC1Oc2ccccc2C=C1/C=N/Nc1ccc(C(=O)O)cc1 (stereo not drawn) | 5% | ? | -22% | 13µM*
CCOc1cccc(C(=O)Nc2ccc3oc(Cc4ccc(Cl)cc4)nc3c2)c1 | 0% | 8.9µM* | ? | nt
CCCCOC(=O)c1ccc(NC(=O)c2ccc3c(c2)CCN3S(C)(=O)=O)cc1 | nt | 35µM* | -7% | -10%
S=C(Nc1ccc(Cl)cc1)NC1CCCCC1 | 0% | 70% | -8% | -4%
COc1ccc(NC(=O)C2Cc3c(-c4cccc(F)c4)ccnc3O2)cc1OC (stereo not drawn) | nt | 16µM* | -20% | -3%
Cc1cccc(C)c1NC(=O)CCCSc1nnc(-c2ccc(F)cc2)n1-c1ccccc1 | 12% | ? | ? | -24%
Cc1ccc(-c2nc3cccc(C)n3c2Nc2ccc(F)cc2)o1 | nt | nt | -11% | -18%
CCCCS(=O)(=O)c1oc(-c2ccc(F)cc2)nc1S(=O)(=O)c1ccc(C)cc1 | nt | 28µM* | -10%[7.34 µM] | -3%[7.34 µM]
Cc1c(CN2CCOc3c(O)cc(-c4nc5ccccc5s4)cc3C2)cnn1C | nt | ? | -13% | -25%
O=c1nccc(N/N=C/c2ccccc2O)[nH]1 | 5% | 7% | ? | 1µM*
O=C(C[n+]1ccncc1)c1cccc([N+](=O)[O-])c1 | nt | nt | -12% | i
COC(=O)c1ccc2c(=O)n(CCCCCC(=O)O)c(=O)[nH]c2c1 | 0% | 25µM* | -5% | -24%
CCOC(=O)COc1ccc(Br)cc1/C=C/c1[nH]c(=O)[nH]c(=O)c1[N+](=O)[O-] | -10% | 28µM* | -13% | -14%
